From PubChem BioAssay (NCATS) come the findings set out here.

Records with an inconclusive call do not appear. Where a call stands in place of a potency, no number is given. Calls of active or inactive are those of the source. Calls come from the whole dose curve; as a rule, active = well fitted inhibition curve with a large enough effect; inconclusive = small, poorly fitted or top-dose-only effect; inactive = flat fitted curve, though single readings scatter. *1 amine or outer side, *2 acyl side, *3 side chain or, on linkers, in order; H or OH if unused. Where a SMILES comes first, the peptide text is derived from it. Bridges are numbered along the chain shown (N, C = ends). [ ]: non-standard residue; d: D form. The star is where a group is joined. X5 = NC1=N[C@@H]([C@H](N[*:1])C(=O)[*:2])C[C@H](O)N1; ΔAla(Z-3-ureido) = NC(=O)N/C=C(\N)C(=O)O; pGlu = O=C1CC[C@@H](C(=O)O)N1; β3hOrn = NCCC[C@H](N)CC(=O)*; Dap = NC[C@H](N)C(=O)O
Potency is the fitted concentration of half-maximal effect.

Chain of Voltage-gated inwardly rectifying potassium channel KCNH2 (Homo sapiens) (Q12809 whole entry, looked up): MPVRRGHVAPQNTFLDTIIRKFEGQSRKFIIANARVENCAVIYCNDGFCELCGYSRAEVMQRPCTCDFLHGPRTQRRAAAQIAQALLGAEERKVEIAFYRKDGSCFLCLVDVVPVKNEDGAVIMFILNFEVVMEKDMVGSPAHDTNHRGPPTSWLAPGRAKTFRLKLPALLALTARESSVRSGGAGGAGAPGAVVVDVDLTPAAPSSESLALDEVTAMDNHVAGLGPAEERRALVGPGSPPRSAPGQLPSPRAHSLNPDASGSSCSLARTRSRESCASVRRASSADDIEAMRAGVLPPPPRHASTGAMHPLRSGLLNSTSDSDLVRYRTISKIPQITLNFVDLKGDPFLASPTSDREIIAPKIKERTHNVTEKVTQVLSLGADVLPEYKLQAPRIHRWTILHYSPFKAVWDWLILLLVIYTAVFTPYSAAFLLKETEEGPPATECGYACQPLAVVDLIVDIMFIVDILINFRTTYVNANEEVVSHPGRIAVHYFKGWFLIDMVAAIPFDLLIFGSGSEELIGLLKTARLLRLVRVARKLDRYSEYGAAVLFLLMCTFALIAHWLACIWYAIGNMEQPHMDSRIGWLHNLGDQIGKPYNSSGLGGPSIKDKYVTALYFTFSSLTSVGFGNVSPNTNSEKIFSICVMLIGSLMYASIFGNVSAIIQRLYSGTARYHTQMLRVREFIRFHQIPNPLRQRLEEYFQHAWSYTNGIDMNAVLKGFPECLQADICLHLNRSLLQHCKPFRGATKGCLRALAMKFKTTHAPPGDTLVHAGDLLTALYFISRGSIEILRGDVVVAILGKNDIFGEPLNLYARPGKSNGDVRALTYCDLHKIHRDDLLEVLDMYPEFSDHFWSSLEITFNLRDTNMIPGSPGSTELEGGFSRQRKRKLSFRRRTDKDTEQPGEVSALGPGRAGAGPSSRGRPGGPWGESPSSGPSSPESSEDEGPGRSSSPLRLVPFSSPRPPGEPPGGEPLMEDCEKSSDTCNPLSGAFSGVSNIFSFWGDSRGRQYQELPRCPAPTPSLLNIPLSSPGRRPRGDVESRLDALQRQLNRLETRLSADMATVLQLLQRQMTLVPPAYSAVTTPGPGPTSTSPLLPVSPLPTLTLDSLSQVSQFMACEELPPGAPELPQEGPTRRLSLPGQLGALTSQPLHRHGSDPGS

This assay addresses Voltage-gated inwardly rectifying potassium channel KCNH2 (Homo sapiens) (UniProt Q12809). The experiment in a line: qHTS Assay for Small Molecule Inhibitors of the Human hERG Channel Activity (AID 588834).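 Note: lower thallium flux fluorescence means stronger hERG block; nearly all actives have a fitted effect of over 50% in size.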 As to conditions: U2OS BacMam hERG, FluxOR thallium flux fluorescence; series mostly up to 46.1 µM. Summed up: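 In hERG-transduced U2OS cells, dye-loaded for 1 hr at room temperature in dark, test compounds incubated 10 min at 37 °C before thallium stimulation. AC50 values derived by Hill modelling of concentration-response.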
Background: In qHTS, concentration-response curves come from the screen itself.
With `CC1=CC(=C(c2ccc(N)cc2)c2ccc(N)cc2)C=CC1=N`, the Potency entry is “inactive”.

For `CO/N=C(\C(=O)N[C@@H]1C(=O)N2C(C(=O)O)=CCS[C@H]12)c1csc(N)n1`, the Potency result was “inactive”.

For the molecule `CCCCC(=O)O[C@H]1CC[C@H]2[C@@H]3CCc4cc(O)ccc4[C@H]3CC[C@]12C`, the Potency result was “inactive”.

Regarding `CC(C)CN(C[C@@H](OP(=O)(O)O)[C@H](Cc1ccccc1)NC(=O)O[C@H]1CCOC1)S(=O)(=O)c1ccc(N)cc1`, the Potency entry was “inactive”.

For the molecule `CC[C@H](C)[C@H](NC(=O)[C@H](Cc1ccccc1)NC(=O)[C@H](C)NC(=O)[C@H](CC(=O)O)NC(=O)[C@H](CCCCN)NC(=O)[C@H](CO)NC(=O)[C@@H]1CCCN1C(=O)[C@@H]1CCC(=O)N1)C(=O)NCC(=O)N[C@@H](CC(C)C)C(=O)N[C@@H](CCSC)C(N)=O` ([pGlu]PSKDAFIGLM-NH2), the Potency result was “inactive”.

Consider `CC1(C)[C@@H]2CC[C@@]1(C)[C@H](OC(=O)CSC#N)C2`, for which the Potency result is “inactive”.

As for `O=C1NC(=O)[C@H]2[C@@H]1[C@@H]1C=C[C@H]2C1`, the Potency result is “inactive”.

As to `CC(=O)OCC(=O)[C@@]1(O)CC[C@H]2[C@@H]3CCC4=CC(=O)CC[C@]4(C)C3=CC[C@@]21C`, the Potency entry is “inactive”.

For the molecule `NC[C@H]1O[C@H](O[C@H]2[C@H](O)[C@@H](O[C@H]3O[C@H](CO)[C@@H](O)[C@H](N)[C@H]3O)[C@H](N)C[C@@H]2N)[C@H](N)C[C@@H]1O`, the Potency result is “inactive”.

Take `CO[C@@]1(NC(=O)C2SC(=C(C(N)=O)C(=O)O)S2)C(=O)N2C(C(=O)O)=C(CSc3nnnn3C)CS[C@@H]21` (some centres not stated): the Potency was 7.08 µM (active).

Consider `CC(O)[C@@H]1NC(=O)[C@H](Cc2ccccc2)NC(=O)[C@H](C(C)O)NC(=O)[C@H](CCCCN)NC(=O)[C@H](Cc2c[nH]c3ccccc23)NC(=O)[C@H](Cc2ccccc2)NC(=O)[C@H](Cc2ccccc2)NC(=O)[C@H](CC(N)=O)NC(=O)[C@H](CCCCN)NC(=O)[C@@H](NC(=O)CNC(=O)[C@H](C)N)CSSC[C@@H](C(=O)O)NC(=O)[C@H](CO)NC1=O` (some centres not stated), for which the Potency entry was “inactive”.

Consider `CCC(Oc1ccccc1)C(=O)N[C@@H]1C(=O)N2[C@@H]1SC(C)(C)[C@@H]2C(=O)O` (some centres not stated), for which the Potency entry was “inactive”.

As to `C=Cc1c(C)c2cc3nc(cc4[nH]c(cc5nc(cc1[nH]2)C(C)=C5CCC(=O)OC)c(CCC(=O)O)c4C)[C@@]1(C)C3=CC=C(C(=O)OC)[C@H]1C(=O)OC`, the Potency result was “inactive”.

Consider `O=[N+]([O-])O[C@@H]1CO[C@H]2[C@@H]1OC[C@@H]2O`, for which the Potency result is “inactive”.

As for `C=C1[C@H](CO)[C@@H](O)C[C@@H]1n1cnc2c(=O)[nH]c(N)nc21`, the Potency entry was “inactive”.

For `CCOC(=O)[C@H](CS)NCCN[C@@H](CS)C(=O)OCC`, the Potency entry was “inactive”.

On to `C=C1CC[C@H](O)C/C1=C\C=C1/CCC[C@]2(C)[C@@H]([C@H](C)CCCC(C)C)CC[C@@H]12`, for which the Potency entry is “inactive”.

Regarding `OC[C@H]1OC([S-])[C@H](O)[C@@H](O)[C@@H]1O.[Au+]` (some centres not stated), the Potency result is “inactive”.

With `NC(Cc1ccccc1)C(=O)O` (configuration not stated), the Potency result was “inactive”.

As to `Nc1nc(NC2CC2)c2ncn([C@@H]3C=C[C@@H](CO)C3)c2n1`, the Potency result was “inactive”.

Consider `O=C(O)CN(CC(=O)O)CC1=CC2C(=CC1=O)Oc1cc(O)c(CN(CC(=O)O)CC(=O)O)cc1C21OC(=O)c2ccccc21` (configuration not stated), for which the Potency was 0.891 µM (active).

With `CCN1C(=O)NC(c2ccccc2)C1=O` (configuration not stated), the Potency entry is “inactive”.

In the case of `NCCC[C@H](N)CC(=O)N[C@H]1CNC(=O)[C@H]([C@H]2C[C@H](O)NC(N)=N2)NC(=O)/C(=C/NC(N)=O)NC(=O)[C@H](CO)NC(=O)[C@H](CO)NC1=O` (β3hOrn-[Dap]SS[ΔAla(Z-3-ureido)][X5]; lactam 1-C), the Potency result is “inactive”.

For `O=C1CC[C@@H](C(=O)N[C@H]2C[C@@H]2c2ccccc2)N1`, the Potency entry was “inactive”.

Turning to `CC[C@H]1NC(=O)[C@@H](NC(=O)c2ncccc2O)[C@@H](C)OC(=O)[C@H](c2ccccc2)NC(=O)[C@@H]2CC(=O)CCN2C(=O)[C@H](Cc2ccccc2)N(C)C(=O)[C@@H]2CCCN2C1=O`, the Potency entry is “inactive”.

For `O=C(OC[C@H]1O[C@](O)(COC(=O)c2cccnc2)[C@@H](OC(=O)c2cccnc2)[C@@H]1OC(=O)c1cccnc1)c1cccnc1`, the Potency result was “inactive”.

As to `CC[C@@H]1/C=C(\C)C[C@H](C)C[C@H](OC)[C@H]2O[C@@](O)(C(=O)C(=O)N3CCCC[C@H]3C(=O)O[C@H](/C(C)=C/[C@@H]3CC[C@@H](Cl)[C@H](OC)C3)[C@H](C)[C@@H](O)CC1=O)[C@H](C)C[C@@H]2OC`, the Potency entry is “inactive”.
